According to PubChem BioAssay:
The source made the active and inactive calls.

Tests used:
[1] = optical density shifts of acrAB sulA E. coli – strain DRC41, OD650, 48 h, E. coli filamentation inducer project, primary screen (AID 1152); settings: higher = more signal, called active from +8 up or from −8 down;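 further: E. coli MC1000 strain DRC41 lacking acrAB efflux pump and sulA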
[2] = probe aLefty1 binding on compound microarray – biochemical, small-molecule microarray, 635/667 nm fluorescence, primary screen (AID 1153); settings: higher = more signal;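 further: score merges spot fluorescence with signal-to-noise ratio from the scanned slide images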
[3] = plasmodial surface anion channel blockers, osmotic lysis – cell-based, P. falciparum Indochina, OD700, 1 h, primary screen (AID 1154); settings: P. falciparum Indochina infected RBC osmotic lysis, higher = more signal, called active from +8 up or from −8 down
[4] = plasmodial surface anion channel blockers, osmotic lysis – cell-based, P. falciparum Indochina, OD700, 2 h, primary screen (AID 1155);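 further: lysis reports solute entry through the parasite surface anion channel PSAC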; settings: P. falciparum Indochina infected erythrocytes, higher = more signal, called active from +8 up or from −8 down
[5] = changes in parasitized red cell lysis, either direction – P. falciparum Indochina, OD700, 3 h, PSAC antagonist project, primary screen (AID 1156); settings: P. falciparum-infected erythrocytes, osmotic lysis, higher = more signal, called active from +8 up or from −8 down
[6] = plasmodial surface anion channel blockers, osmotic lysis – cell-based, P. falciparum Indochina, OD700, 18 h, primary screen (AID 1157); settings: P. falciparum Indochina infected erythrocytes, osmotic lysis OD700, 18 h; higher = more signal, called active from +8 up or from −8 down
[7] = S6 kinase pathway phospho-S6 level changes – cell-based, A549, cytoblot, luminescence, serum-stimulated, primary screen (AID 1158); settings: 5 h, higher = more signal;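 further: serum-stimulated A549 lung adenocarcinoma cells; signal is phosphorylated S6 detected by cytoblot immunostaining with HRP secondary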
[8] = target: NADPH oxidase 2 (Homo sapiens) (UniProt P04839); test: compounds shifting NOX2 Amplex Red fluorescence – cell-based, HEK293-NOX2, PMA-stimulated, NOX inhibitor project, primary screen (AID 1159); settings: 45 min, higher = more signal, called active from +8 up or from −8 down; further: test concentration not given here
NADPH oxidase 2 (Homo sapiens), sequence (P04839 whole entry, looked up): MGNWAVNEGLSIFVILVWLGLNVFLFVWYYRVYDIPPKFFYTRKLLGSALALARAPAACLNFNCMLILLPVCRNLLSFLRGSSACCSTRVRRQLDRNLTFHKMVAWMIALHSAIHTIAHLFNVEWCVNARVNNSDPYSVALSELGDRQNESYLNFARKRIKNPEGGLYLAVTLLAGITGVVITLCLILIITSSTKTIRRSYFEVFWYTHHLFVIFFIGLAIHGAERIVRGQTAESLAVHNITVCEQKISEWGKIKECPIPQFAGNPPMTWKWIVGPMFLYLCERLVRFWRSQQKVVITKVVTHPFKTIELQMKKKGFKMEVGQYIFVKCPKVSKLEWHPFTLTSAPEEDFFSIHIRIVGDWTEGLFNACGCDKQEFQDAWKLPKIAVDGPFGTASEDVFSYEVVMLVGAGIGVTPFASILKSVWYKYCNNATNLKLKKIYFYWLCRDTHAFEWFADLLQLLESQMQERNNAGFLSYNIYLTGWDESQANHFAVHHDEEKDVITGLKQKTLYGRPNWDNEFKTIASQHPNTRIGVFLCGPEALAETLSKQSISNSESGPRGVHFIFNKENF

[9] = target: NADPH oxidase 4 (Homo sapiens) (UniProt Q9NPH5); test: compounds shifting NOX4 Amplex Red fluorescence – cell-based, HEK293-NOX4, tetracycline-induced, NOX inhibitor project, primary screen (AID 1160); settings: HEK293-NOX4, Amplex Red H2O2 fluorescence, 45 min; higher = more signal, called active from +8 up or from −8 down
NADPH oxidase 4 (Homo sapiens), sequence (Q9NPH5 whole entry, looked up): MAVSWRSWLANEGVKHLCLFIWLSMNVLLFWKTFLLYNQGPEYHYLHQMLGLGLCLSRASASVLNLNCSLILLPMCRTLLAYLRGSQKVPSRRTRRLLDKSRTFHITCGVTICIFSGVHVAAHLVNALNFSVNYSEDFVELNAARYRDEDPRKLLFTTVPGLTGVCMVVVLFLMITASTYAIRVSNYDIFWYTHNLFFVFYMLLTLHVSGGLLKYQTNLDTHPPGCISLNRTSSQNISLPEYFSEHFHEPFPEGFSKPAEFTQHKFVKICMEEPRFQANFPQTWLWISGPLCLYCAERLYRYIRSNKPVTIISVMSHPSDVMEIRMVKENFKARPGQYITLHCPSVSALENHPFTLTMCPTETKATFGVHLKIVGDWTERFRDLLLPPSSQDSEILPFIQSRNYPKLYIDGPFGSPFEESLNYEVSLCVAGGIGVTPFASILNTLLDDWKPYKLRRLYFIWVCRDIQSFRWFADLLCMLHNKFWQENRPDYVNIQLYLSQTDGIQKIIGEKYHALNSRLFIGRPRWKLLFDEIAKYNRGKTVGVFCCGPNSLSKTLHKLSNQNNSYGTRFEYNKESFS

[10] = target: NADPH oxidase 5 (Homo sapiens) (UniProt Q96PH1); test: compounds shifting NOX5 Amplex Red fluorescence – cell-based, HEK293-NOX5, NOX inhibitor project, primary screen (AID 1161); settings: HEK293-NOX5, ionomycin, 45 min, higher = more signal
NADPH oxidase 5 (Homo sapiens), sequence (Q96PH1 whole entry, looked up): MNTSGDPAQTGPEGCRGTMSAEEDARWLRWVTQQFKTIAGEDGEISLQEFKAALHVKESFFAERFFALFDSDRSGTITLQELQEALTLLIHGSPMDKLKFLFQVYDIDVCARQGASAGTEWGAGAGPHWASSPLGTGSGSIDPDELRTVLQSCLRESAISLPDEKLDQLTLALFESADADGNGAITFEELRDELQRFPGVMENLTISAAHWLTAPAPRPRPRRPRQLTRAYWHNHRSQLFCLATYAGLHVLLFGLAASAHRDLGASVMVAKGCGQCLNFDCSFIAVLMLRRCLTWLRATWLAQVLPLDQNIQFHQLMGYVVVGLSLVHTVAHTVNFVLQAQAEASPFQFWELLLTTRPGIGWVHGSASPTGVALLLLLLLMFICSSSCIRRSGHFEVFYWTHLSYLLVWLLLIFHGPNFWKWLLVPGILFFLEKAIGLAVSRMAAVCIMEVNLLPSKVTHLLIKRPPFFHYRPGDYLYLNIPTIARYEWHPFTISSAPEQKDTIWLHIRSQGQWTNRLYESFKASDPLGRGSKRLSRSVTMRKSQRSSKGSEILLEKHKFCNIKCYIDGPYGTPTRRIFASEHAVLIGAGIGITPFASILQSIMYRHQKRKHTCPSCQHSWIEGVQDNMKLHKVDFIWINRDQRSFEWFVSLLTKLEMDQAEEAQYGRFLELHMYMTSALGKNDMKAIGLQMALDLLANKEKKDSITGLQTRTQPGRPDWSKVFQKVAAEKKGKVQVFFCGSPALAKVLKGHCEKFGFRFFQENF

[11] = compound effects on lung adenocarcinoma cell viability – A549, calcein-AM fluorescence, 48 h, basal, profiling panel (AID 1162); settings: higher = more signal; further: test concentration not given here
[12] = compound effects on differentiated 3T3-L1 adipocyte viability – cell-based, 3T3-L1 adipocytes, calcein-AM fluorescence, 48 h, basal, profiling panel (AID 1163); settings: 3T3-L1 adipocytes viability, higher = more signal; further: test concentration not given here
[13] = compound effects on hepatocellular carcinoma cell viability – HepG2, calcein-AM fluorescence, 48 h, basal, profiling panel (AID 1164); settings: higher = more signal; further: test concentration not given here
[14] = compound effects on multiple myeloma cell viability – MM1S, calcein-AM fluorescence, 48 h, basal, profiling panel (AID 1165); settings: higher = more signal;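 further: viability of MM1S multiple myeloma cells under basal unstimulated conditions; test concentration not given here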
[15] = calcein-AM signal in unstimulated myeloma cells – cell-based, calcein-AM fluorescence, 48 h, PK04 Diversity Set, profiling panel (AID 1166); settings: RPMI8226 myeloma viability, higher = more signal;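 further: cells grown under basal conditions without added stimulus; test concentration not given here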
[16] = JC-1 mitochondrial signal, unstimulated HepG2 cells – cell-based, JC-1 fluorescence, 24 h, 100 nL compound, profiling panel (AID 1167); settings: HepG2 mitochondrial potential, higher = more signal; further: test concentration not given here
[17] = JC-1 mitochondrial signal, unstimulated adipocytes – cell-based, JC-1 fluorescence, 3T3-L1 adipocytes, 24 h, 100 nL compound, profiling panel (AID 1168); settings: JC-1 mitochondrial fluorescence, higher = more signal, called active from +8 up or from −8 down; further: test concentration not given here
[18] = JC-1 mitochondrial signal, unstimulated myeloma cells – cell-based, JC-1 fluorescence, RPMI8226, 24 h, 100 nL compound, profiling panel (AID 1169); settings: JC-1 mitochondrial potential fluorescence, higher = more signal; further: test concentration not given here
[19] = JC-1 mitochondrial signal, unstimulated MM1S myeloma – cell-based, JC-1 fluorescence, 24 h, 100 nL compound, profiling panel (AID 1170); settings: MM1S mitochondrial potential, higher = more signal; further: test concentration not given here
[20] = resazurin metabolic signal in A549 cells – cell-based, resazurin fluorescence, 24 h, PK04 Diversity Set, profiling panel (AID 1171); settings: A549 viability, higher = more signal, called active from +8 up or from −8 down; further: test concentration not given here

| SMILES | z-score [1] | composite z-score [2] | z-score [3] | z-score [4] | z-score [5] | z-score [6] | z-score [7] | z-score [8] | z-score [9] | z-score [10] | z-score [11] | z-score [12] | z-score [13] | z-score [14] | z-score [15] | z-score [16] | z-score [17] | z-score [18] | z-score [19] | z-score [20] |
| --- | --- | --- | --- | --- | --- | --- | --- | --- | --- | --- | --- | --- | --- | --- | --- | --- | --- | --- | --- | --- |
| COCCOC(=O)N1C(=O)[C@@]2(c3ccccc31)[C@H](C(=O)N1CCCCCCC1)[C@H]1C(=O)O[C@H](c3ccccc3)[C@H](c3ccccc3)N1[C@@H]2c1ccc(OCCO)cc1 | -0.448 (inactive) | 3.13 | 8.64 (active) | 1.89 (inactive) | 1.31 (inactive) | 0.976 (inactive) | 0.213 | -0.0367 (inactive) | 0.867 (inactive) | 1.53 | -0.134 | -0.202 | -0.265 | -0.88 | -1.07 | -0.639 | -1.75 (inactive) | -0.714 | -1.15 | 0.526 (inactive) |
| C=C(/C(=C/C[C@H](OC(=O)c1ccncc1)c1ccc(OCCO)cc1)c1cc(C(=O)OC)ccc1OC)C(C)C | 0.936 (inactive) | 0.0455 | 14.5 (active) | 1.19 (inactive) | 1.29 (inactive) | -1.07 (inactive) | 0.622 | -1.78 (inactive) | -0.754 (inactive) | -2.43 | 0.0699 | 1.62 | -0.274 | -0.158 | -1.9 | 0.751 | 0.111 (inactive) | -0.143 | 0.503 | 0.827 (inactive) |
| CO[C@H]1O[C@H](CO)[C@@H](OC(=O)Nc2ccccc2-c2ccccc2)[C@H](OC(=O)Nc2ccccc2-c2ccccc2)[C@@H]1OC(=O)Nc1ccccc1-c1ccccc1 | 1.23 (inactive) | 0.407 | 1.79 (inactive) | 1.44 (inactive) | 0.552 (inactive) | 0.938 (inactive) | -0.296 | 2.02 (inactive) | 0.114 (inactive) | -0.114 | -0.378 | 0.159 | -0.0639 | -0.857 | -1.24 | 0.0618 | 1.6 (inactive) | -0.194 | 1.33 | -0.387 (inactive) |
| C=C(CCCC)C(=O)CC[C@@H](OC(C)=O)c1ccc(CO)o1 | 0.0002 (inactive) | -0.0278 | 0.113 (inactive) | 0.0176 (inactive) | -1.18 (inactive) | 0.184 (inactive) | -0.0622 | -1.23 (inactive) | -0.538 (inactive) | -2.37 | -0.779 | 0.37 | -0.293 | 0.0178 | -0.878 | -0.885 | 0.352 (inactive) | 0.703 | -0.179 | -0.0655 (inactive) |
| COc1ccc(C(O)C2C=CC3C(=O)N(C)C(=O)C3N2N(c2ccccc2)c2ccccc2)c2ccccc12 (stereo not given) | -1.24 (inactive) | 0.407 | 1.24 (inactive) | 1.4 (inactive) | 0.39 (inactive) | 1.32 (inactive) | -1.19 | -0.549 (inactive) | -0.247 (inactive) | -0.716 | -0.303 | -1.6 | 0.943 | 0.149 | 0.2 | -0.979 | -0.14 (inactive) | 0.545 | -0.67 | -0.738 (inactive) |
| CN1C(=O)C2C=CC(C(O)c3ccccc3)N(N3CCCCC3)C2C1=O (stereo not given) | -2 (inactive) | 0.0971 | 0.15 (inactive) | 0.913 (inactive) | 0.302 (inactive) | 0.827 (inactive) | -0.965 | -0.121 (inactive) | -1.01 (inactive) | -1.08 | -1.15 | -0.898 | -0.0624 | -0.4 | 0.539 | -0.699 | 0.651 (inactive) | 0.0583 | 0.581 | -0.789 (inactive) |
| CCOc1ccc(N2C(=O)CSC2c2cccc([N+](=O)[O-])c2)cc1 (stereo not given) | 0.379 (inactive) | 0.166 | 0.289 (inactive) | 0.285 (inactive) | 0.85 (inactive) | 0.0093 (inactive) | -0.287 | -0.957 (inactive) | -0.214 (inactive) | 0.887 | 1.77 | -0.704 | 1.1 | -0.119 | -0.804 | 1.61 | 0.989 (inactive) | -0.127 | -0.288 | 0.0421 (inactive) |
| CCCCCN1CC=CC23O[C@@H]4C=CCOC(=O)[C@@H]4[C@H]2C(=O)N(C(C)CO)[C@@H]3C1=O (stereo not given in full) | -0.0744 (inactive) | -0.103 | 0.59 (inactive) | 0.531 (inactive) | 0.136 (inactive) | 0.0638 (inactive) | 1.43 | 0.503 (inactive) | 0.306 (inactive) | 0.938 | -0.33 | -0.093 | -0.177 | -0.425 | -0.0937 | -0.714 | 0.282 (inactive) | -0.704 | -0.212 | 0.0264 (inactive) |
| COCCOC(=O)N1C(=O)[C@@]2(c3cc(C#CC4=CCCCC4)ccc31)[C@H](c1ccc(OCCO)cc1)N1[C@H](c3ccccc3)[C@H](c3ccccc3)OC(=O)[C@H]1[C@@H]2C(=O)N1CCc2cc(OC)c(OC)cc2C1 | 1.8 (inactive) | 0.26 | 3.15 (inactive) | 2.02 (inactive) | 0.817 (inactive) | 1.13 (inactive) | 0.0337 | 0.711 (inactive) | 0.842 (inactive) | 1.43 | 1.31 | 0.453 | 1.96 | 0.505 | -0.0521 | 0.578 | 2.21 (inactive) | -0.521 | -0.935 | -1.12 (inactive) |
